Laboratory results as given in PubChem BioAssay.
Several values for one entry are separate records, joined by “and”; a condition that tells them apart may be missing. Equal values may be shown once. Records with an inconclusive call do not appear. Activity calls are given as the source filed them.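 The calls were made as follows, unless noted: active = normalized viability below 100% at a tested concentration; inactive = the rest.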

Legend:
[1] = viability loss in pontine glioma line – cell-based, SU-DIPG-XVII, MIPE5.0, CellTiter-Glo, qHTS, dose response (AID 1347060; cut-off not given, nearly all actives have AC50 up to about 26 µM;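 as to AC50: cells exposed to compound for 48 hours before viability readout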); conditions: CellTiter-Glo ATP luminescence
[2] = viability loss in pontine glioma line – cell-based, SU-DIPG-XIII, MIPE4.0, CellTiter-Glo, qHTS, dose response (AID 1347061; cut-off not given, nearly all actives have AC50 up to about 37 µM;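 also: cells exposed to compound for 48 hours before readout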); conditions: CellTiter-Glo ATP luminescence
[3] = viability loss in pontine glioma line – cell-based, JHH-DIPG-1, MIPE4.0, CellTiter-Glo, qHTS, dose response (AID 1347062; cut-off not given, nearly all actives have AC50 up to about 27 µM;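 as to AC50: cells exposed to compound for two days before readout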); conditions: JHH-DIPG-1 viability, CellTiter-Glo ATP luminescence
[4] = viability loss in pontine glioma line – cell-based, SU-DIPG-IV, MIPE4.0, CellTiter-Glo, qHTS, dose response (AID 1347063; cut-off not given, nearly all actives have AC50 up to about 30 µM;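 also: compound exposure lasted 48 hours before the viability readout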); conditions: CellTiter-Glo ATP luminescence
[5] = viability loss in pontine glioma line – cell-based, SU-DIPG-XIII, MIPE5.0, CellTiter-Glo, qHTS, dose response (AID 1347064; cut-off not given, nearly all actives have AC50 up to about 23 µM;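 as to AC50: cells exposed to compound for 48 hours before the viability read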); conditions: CellTiter-Glo ATP luminescence
[6] = viability loss in pontine glioma line – cell-based, SU-DIPG-XXV, MIPE5.0, CellTiter-Glo, qHTS, dose response (AID 1347065; cut-off not given, nearly all actives have AC50 up to about 26 µM;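 also: cells exposed to compound for 48 hours before ATP readout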); conditions: CellTiter-Glo ATP luminescence
[7] = JHH-DIPG-1 glioma cell viability, MIPE5.0 library, CellTiter-Glo luminescence, qHTS (AID 1347067; cut-off not given, nearly all actives have AC50 up to about 26 µM;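 also: cells exposed to compound for 48 hours before readout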); conditions: JHH-DIPG-1 glioma viability, CellTiter-Glo ATP luminescence
[8] = growth inhibition of DIPG cells – cell-based, MIPE5.0 library, qHTS (AID 1347068; cut-off not given, nearly all actives have IC50 up to about 30 µM); conditions: SU-DIPG-XXV viability
[9] = viability loss with induced miR-34 in A549 – imaging, A549 dox-inducible miR-34, nuclei and caspase counts, primary screen (AID 1347080;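 active = compounds whose cell count with miR-34 switched on is under 0.7 times the count with it off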); conditions: A549 miR-34 inducible, Hoechst nuclei count, 48 h
[10] = MELAS cybrid and Rieske KO viability enhancers – cell-based, MELAS cybrids, Rieske KO mouse fibroblasts, CellTiter-Glo, primary screen (AID 1508586;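 active = mean z-score across replicates of 1.96 or higher in either the MELAS or the Rieske mutant cell line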;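 also: z relative to plate mean and SD of compound and empty wells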); conditions: low glucose
[11] = growth inhibition of DIPG cells – cell-based, MIPE4.0 library, CellTiter-Glo luminescence, qHTS (AID 1347066; cut-off not given, nearly all actives have AC50 up to about 30 µM;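 also: cells exposed to compound for 48 hours before readout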); conditions: SU-DIPG-VI viability, CellTiter-Glo ATP luminescence
[12] = compounds altering HSF1 focus formation in cells – imaging, Selleck Cancer Library (AID 1347162; in the data active = plate-normalised HSF1 focus index below about 0.46); conditions: human cells, HSF1 nuclear foci imaging, at 10 µM; SSMD: measured here: HSF1 foci SSMD mean; cell count: measured here: cell number; plate-normalised HSF1 focus index: stronger effect = lower value
[13] = drug combination growth inhibition, ovarian cancer – cell-based, oncology-focused library, rucaparib conditional, profiling panel (AID 1508598); conditions: patient-derived ovarian cancer cells, CellTiter-Glo viability, 144 h, stronger effect = lower value
[14] = stronger effect = lower value, cell number ratio, induced over uninduced
[15] = measured here: relative caspase fold change +Dox/-Dox
[16] = measured here: total cells with miR-34 induction, stronger effect = lower value
[17] = measured here: total cells without miR-34 induction
[18] = MELAS cybrid survival, CellTiter-Glo 48 h, stronger effect = higher value
[19] = Rieske KO mouse fibroblast survival, CellTiter-Glo 72 h

Compound: O=C(c1cncc(Br)c1)N1CCC(N2CCCC2)CC1
- outcome [1]: inactive
- outcome [2]: inactive
- outcome [3]: inactive
- outcome [4]: inactive
- outcome [5]: inactive
- outcome [6]: inactive
- AC50 [7]: 13.2 µM (active)
- outcome [8]: inactive
- fold change [9, 14]: 0.889 (inactive)
- fold change [9, 15]: 0.588
- cell count [9, 16]: 7820
- cell count [9, 17]: 8800
- z-score [10, 18]: -0.503 (inactive)
- z-score [10, 19]: -0.908

Compound: CC(C)c1noc(N2CCC(COc3ccc(-c4ccc(S(C)(=O)=O)cc4)nc3)CC2)n1
- outcome [1]: inactive
- outcome [2]: inactive
- outcome [3]: inactive
- outcome [4]: inactive
- outcome [5]: inactive
- outcome [11]: inactive
- outcome [7]: inactive
- outcome [8]: inactive
- fold change [9, 14]: 0.733 (inactive)
- fold change [9, 15]: 1.55
- cell count [9, 16]: 5110
- cell count [9, 17]: 6980
- z-score [10, 18]: -0.22 (inactive)
- z-score [10, 19]: 0.941

Compound: COc1c(C)cnc(Cn2cnc3c(Cl)nc(N)nc32)c1C
- AC50 [1]: 0.525 µM (active)
- AC50 [2]: 1.18 µM (active)
- AC50 [3]: 0.187 µM (active)
- AC50 [4]: 0.332 µM (active)
- AC50 [5]: 1.05 µM (active)
- AC50 [6]: 0.742 µM (active)
- AC50 [7]: 1.05 µM (active)
- fold change [9, 14]: 0.993 (inactive)
- fold change [9, 15]: 1.45
- cell count [9, 16]: 1950
- cell count [9, 17]: 1960
- SSMD [12]: 4.45
- cell count [12]: 7350
- plate-normalised HSF1 focus index [12]: 1.16 (inactive)
- z-score [10, 18]: 2.83 (active)
- z-score [10, 19]: 0.0158
- viability ([13]; at 0.000305 µM, OCI-C5x cells, with rucaparib 10 µM, 100% = cells with rucaparib alone): 115% (inactive)
- viability ([13]; at 0.000305 µM, OCI-C5x cells, without rucaparib): 104% (inactive)
- viability ([13]; at 0.000305 µM, OCI-P5x cells, with rucaparib 20 µM, 100% = cells with rucaparib alone): 111% (inactive)
- viability ([13]; at 0.000305 µM, OCI-P5x cells, without rucaparib): 99.7% (active)
- viability ([13]; at 0.00122 µM, OCI-C5x cells, with rucaparib 10 µM, 100% = cells with rucaparib alone): 122% (inactive)
- viability ([13]; at 0.00122 µM, OCI-C5x cells, without rucaparib): 111% (inactive)
- viability ([13]; at 0.00122 µM, OCI-P5x cells, with rucaparib 20 µM, 100% = cells with rucaparib alone): 116% (inactive)
- viability ([13]; at 0.00122 µM, OCI-P5x cells, without rucaparib): 110% (inactive)
- viability ([13]; at 0.00488 µM, OCI-C5x cells, with rucaparib 10 µM, 100% = cells with rucaparib alone): 123% (inactive)
- viability ([13]; at 0.00488 µM, OCI-C5x cells, without rucaparib): 82.7% (active)
- viability ([13]; at 0.00488 µM, OCI-P5x cells, with rucaparib 20 µM, 100% = cells with rucaparib alone): 122% (inactive)
- viability ([13]; at 0.00488 µM, OCI-P5x cells, without rucaparib): 118% (inactive)
- viability ([13]; at 0.0195 µM, OCI-C5x cells, with rucaparib 10 µM, 100% = cells with rucaparib alone): 125% (inactive)
- viability ([13]; at 0.0195 µM, OCI-C5x cells, without rucaparib): 111% (inactive)
- viability ([13]; at 0.0195 µM, OCI-P5x cells, with rucaparib 20 µM, 100% = cells with rucaparib alone): 128% (inactive)
- viability ([13]; at 0.0195 µM, OCI-P5x cells, without rucaparib): 121% (inactive)
- viability ([13]; at 0.0781 µM, OCI-C5x cells, with rucaparib 10 µM, 100% = cells with rucaparib alone): 133% (inactive)
- viability ([13]; at 0.0781 µM, OCI-C5x cells, without rucaparib): 137% (inactive)
- viability ([13]; at 0.0781 µM, OCI-P5x cells, with rucaparib 20 µM, 100% = cells with rucaparib alone): 33.6% (active)
- viability ([13]; at 0.0781 µM, OCI-P5x cells, without rucaparib): 68.7% (active)
- viability ([13]; at 0.313 µM, OCI-C5x cells, with rucaparib 10 µM, 100% = cells with rucaparib alone): 98.4% (active)
- viability ([13]; at 0.313 µM, OCI-C5x cells, without rucaparib): 127% (inactive)
- viability ([13]; at 0.313 µM, OCI-P5x cells, with rucaparib 20 µM, 100% = cells with rucaparib alone): 20.3% (active)
- viability ([13]; at 0.313 µM, OCI-P5x cells, without rucaparib): 9.78% (active)
- viability ([13]; at 1.25 µM, OCI-C5x cells, with rucaparib 10 µM, 100% = cells with rucaparib alone): 12.2% (active)
- viability ([13]; at 1.25 µM, OCI-C5x cells, without rucaparib): 15.4% (active)
- viability ([13]; at 1.25 µM, OCI-P5x cells, with rucaparib 20 µM, 100% = cells with rucaparib alone): 9% (active)
- viability ([13]; at 1.25 µM, OCI-P5x cells, without rucaparib): 7.18% (active)
- viability ([13]; at 5 µM, OCI-C5x cells, with rucaparib 10 µM, 100% = cells with rucaparib alone): 11.2% (active)
- viability ([13]; at 5 µM, OCI-C5x cells, without rucaparib): 10.3% (active)
- viability ([13]; at 5 µM, OCI-P5x cells, with rucaparib 20 µM, 100% = cells with rucaparib alone): 9.01% (active)
- viability ([13]; at 5 µM, OCI-P5x cells, without rucaparib): 6.09% (active)

Compound: CO[C@H]1/C=C/O[C@@]2(C)Oc3c(C)c(O)c4c(O)c(c(/C=N/N5CCN(C)CC5)c(O)c4c3C2=O)NC(=O)/C(C)=C\C=C\[C@H](C)[C@H](O)[C@@H](C)[C@@H](O)[C@@H](C)[C@H](OC(C)=O)[C@@H]1C
- outcome [1]: inactive
- outcome [2]: inactive
- outcome [3]: inactive
- outcome [4]: inactive
- AC50 [5]: 20.9 µM (active)
- outcome [7]: inactive
- fold change [9, 14]: 0.839 (inactive) and 0.889 (inactive)
- fold change [9, 15]: 1.31 and 1.13
- cell count [9, 16]: 9030 and 9880
- cell count [9, 17]: 10800 and 11100
- z-score [10, 18]: 1.76 (inactive) and 0.859 (inactive)
- z-score [10, 19]: -0.112 and -0.159
